TRHR PAM – allosteric enhancers of human TRH receptor | TRHR cells, fluo-8 calcium fluorescence, EC20 TRH enhancement | enhancement, % at 2 µM | 0.66% of 360,000 active | AID 493056; in the data active = enhancement above about 30%; note: 0% is about no effect
Target sequence (P34981 whole entry, looked up): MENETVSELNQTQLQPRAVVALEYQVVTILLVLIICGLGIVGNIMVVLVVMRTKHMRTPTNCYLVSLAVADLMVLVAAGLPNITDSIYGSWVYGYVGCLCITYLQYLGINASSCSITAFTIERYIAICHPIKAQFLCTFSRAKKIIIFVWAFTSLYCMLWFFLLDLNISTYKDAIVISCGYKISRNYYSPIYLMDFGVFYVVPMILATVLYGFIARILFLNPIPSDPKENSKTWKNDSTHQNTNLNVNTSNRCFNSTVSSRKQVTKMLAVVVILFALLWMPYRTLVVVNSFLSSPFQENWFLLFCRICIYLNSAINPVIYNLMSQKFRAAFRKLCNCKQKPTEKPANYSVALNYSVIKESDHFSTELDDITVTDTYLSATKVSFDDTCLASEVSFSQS
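Enhancer read-out: after compound pinning and an initial kinetic agonist-mode read, an EC20 of TRH (10 nM final) was injected and fluo-8 calcium signal (Ex 480/Em 530) followed at 1 s/cycle for 100 cycles in TRHR-expressing cells.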
D1 ag – human D1 receptor agonism; AID 504660; HEK293 T-REx D1 cells, calcium flux, agonist mode; activation, % at 2 µM; 1% of 360,000 active; note: 0% is about no effect
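Inducible HEK293 T-REx D1 cells, force-coupled to calcium signalling, were plated at 4000 cells/well with tetracycline and held overnight at 30 C. After no-wash calcium dye loading, compound-evoked calcium rise over 180 s flagged agonists.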
D1 antag – human D1 dopamine receptor antagonism. HEK293 TREx D1 cells, calcium flux, dopamine EC80; hits give low values. activity change, negative = inhibition, % at 10 µM. 3.2% of 360,000 active; in the data active = activity change below about -30%; note: % is set by controls: 0 for no effect and ±100 for the full control effect
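Tetracycline-induced HEK293 Trex D1 cells, force-coupled to calcium, dye-loaded; compounds added and read 180 s, then EC80 dopamine added and calcium flux tracked kinetically another 180 s.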
TRHR agonist – TRH receptor (human) agonism; TRHR cells, calcium flux fluo-8, FDSS agonist mode; activation, % at 2 µM; 0.18% of 360,000 active; AID 493084; note: 0% is about no effect
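In this calcium-flux screen, cells bearing human TRHR are dye-loaded with fluo-8, baselined for 10 cycles, then exposed to library compounds; positive kinetic calcium responses during the agonist phase mark hits, with TRH as control.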
D1 potentiator – human D1 dopamine receptor positive modulation. potentiation, % at 10 µM. 0.036% of 360,000 active. AID 504651. HEK293 TREx D1 cells, calcium flux, dopamine EC20 potentiation; in the data active = potentiation above about 30%; note: 0% is about no effect
* hit, by the source's call; . = no result given. A selection: hits, their analogues and other compounds. The true share with any hit is near 4.6%. Cut-off read from the data, not from the text of the source, unless noted: active = activation above about 30%; inactive = the rest.

SMILES | TRHR PAM | D1 ag | D1 antag | TRHR agonist | D1 potentiator
CCO[C@H]1OC(C(=O)NC2CC2)=C[C@@H](c2ccc(Br)cc2)[C@@H]1CCCO | 1.2 | -0.1 | -58.8* | -0.6 | -6.2
Cc1ccc(S(=O)(=O)N(C)CCCC(=O)Nc2ccncc2)cc1 | 1.9 | 21.8 | -35.2* | 0.7 | .
COc1ccccc1CNC(=O)CCC(=O)N1Cc2ccccc2Oc2ncccc21 | -1.8 | 6.3 | 7.8 | 0.4 | -3.0
Cc1noc(C(=O)N2CCN(c3ccc(F)cc3)CC2)c1Cl | 4.9 | 2.3 | -69.2* | -0.3 | -3.0
Cc1cc(F)c(F)c(C(=O)N2CCCCC2C)c1Cl (stereo not drawn) | -4.0 | 1.5 | -31.0* | -0.2 | 0.9
CCOC(=O)C1=C(c2ccccc2)N=c2s/c(=C\c3ccco3)c(=O)n2C1c1cccs1 (stereo not drawn) | 5.6 | 1.0 | -5.8 | 1.5 | -3.8
CCN(CC)S(=O)(=O)c1cc(C(=O)OCC(=O)Nc2cccc(S(=O)(=O)N(C)C)c2)ccc1F | -2.6 | 1.0 | -40.4* | -0.6 | -3.9
Cc1occc1C(=O)NNS(=O)(=O)c1ccc(Cl)cc1 | 36.8* | 4.6 | 10.0 | -1.4 | 7.2
O=C(c1ccccc1)N1N=C(c2ccccc2)CC1c1ccccc1O (stereo not drawn) | 7.3 | 3.4 | 30.5 | -1.1 | -5.2
CCO[C@H]1OC(C(=O)O)=C[C@@H](c2ccc3c(c2)OCO3)[C@@H]1CCCO | 2.0 | -3.3 | -13.6 | -0.1 | 62.5*
CN1CCN(C(=O)c2ccc(Cl)cc2)CC1 | 33.5* | 0.4 | -5.0 | -0.6 | -4.8
O=C(O)c1cc(-c2ccc3c(c2)OCO3)nc2ccc(Cl)cc12 | 33.5* | 2.6 | -11.8 | -0.3 | 1.2
O=C(CNC(=O)c1ccc(F)cc1)OCc1cc(=O)n2nc(C3CC3)sc2n1 | 2.2 | -0.3 | 2.9 | 0.5 | -4.0
O=C(c1ccccc1)N(Cc1ccccc1)Cc1ccccc1 | -6.6 | 1.1 | -12.7 | 0.6 | -9.4
CCOC(=O)c1sc(=S)n(C)c1C | 0.4 | 1.9 | 1.7 | 0.3 | 1.8
COc1ccc(N2CCN(CCCNC(=O)c3ccc4nc(CCc5ccccc5)oc4c3)CC2)cc1 | -5.7 | 34.7* | -30.5* | -0.7 | -3.1
Cc1nnc(SCC(=O)N2CCN(S(=O)(=O)c3ccccc3)CC2)s1 | -0.8 | 1.1 | -39.3* | -0.1 | -3.8
O=S(=O)(c1ccc2c(c1)OCCO2)N1CCN(S(=O)(=O)c2cccc3cccnc23)CC1 | 1.1 | 2.1 | -6.7 | 2.4 | -3.5
CC1(c2ccc(OC(F)F)cc2)NC(=O)N(CC(=O)NC2CCCCC2)C1=O (stereo not drawn) | 0.6 | 8.8 | 11.6 | 0.6 | 6.5
COc1ccccc1N1CCN(C(=O)c2cc3c(=O)n(Cc4ccco4)ccc3nc2C)CC1 | 0.2 | 0.7 | -8.9 | 0.0 | -6.2
COc1ccc(CCNC(=O)CC(=O)NCCc2ccc(OC)cc2)cc1 | -2.8 | 4.5 | -1.4 | -0.4 | -11.2
CCOc1ccc(NC(=O)c2cnn3c2NC(c2cccc(OC)c2)=CC3c2ccccc2)cc1 (stereo not drawn) | -3.4 | 3.6 | 6.5 | -0.3 | -3.0
CC(C)C[C@@H](CN(C)N=O)N(C[C@H](Cc1ccccc1)N(CCc1ccccc1)N=O)N=O | -5.0 | 14.8 | -2.0 | 0.7 | -0.7
COc1cccc(NC(=O)CN2C(=O)NC3(CCCc4ccccc43)C2=O)c1 (stereo not drawn) | -2.8 | 0.5 | 6.9 | 0.0 | 1.4
Cc1ccc(NC(=O)CSc2nc3ccc(NC(=O)CCc4ccccc4)cc3s2)cc1 | -1.7 | 1.0 | 0.9 | 0.3 | -1.8
SMILES | TRHR PAM | D1 ag | D1 antag | TRHR agonist | D1 potentiator
Cc1ccc(OCCCCn2c(CO)nc3ccccc32)cc1 | 4.6 | 14.5 | -37.3* | 0.2 | -8.1
CSC1=N/C(=C\c2ccc(Cl)cc2)C(=O)N1N(C)C | 0.7 | 8.5 | -5.0 | 0.1 | -3.6
CC(NC(=O)COC(=O)c1ccco1)c1ccccc1 (stereo not drawn) | 11.0 | 2.9 | -11.6 | -0.1 | -0.8
COc1cc(OC)cc(C(=O)NC(=S)Nc2ccc(N3CCCC3)cc2)c1 | 1.7 | -0.5 | -34.9* | -0.2 | -5.0
CCC1CCCCN1CCCNC(=O)C1CCCN(c2nn3c(=O)cc(C)nc3s2)C1 (stereo not drawn) | -1.6 | 3.3 | -2.4 | -0.1 | -6.4
O=C(Nc1ccc(OC(F)(F)F)cc1)C1CC(c2ccc(F)cc2)=NO1 (stereo not drawn) | -4.9 | 7.7 | -35.3* | -0.4 | -3.3
COc1ccccc1N1CCN(/N=C/c2ccccc2C(=O)O)CC1 | 0.4 | -0.4 | -50.1* | 0.3 | -5.3
Cc1nn(C)c(Oc2ccc(Cl)cc2)c1C(=O)O | -5.0 | 1.5 | -33.3* | 0.2 | -8.4
Cc1ccc(NC(=O)CCN2C(=O)c3ccccc3C2=O)cc1 | -8.2 | 1.1 | -6.5 | 0.0 | -1.9
Cc1nc2ccc(S(=O)(=O)NC(CC(C)C)C(=O)NCc3ccc(Cl)cc3)cc2s1 (stereo not drawn) | -11.8 | -0.7 | -0.6 | 0.0 | 0.0
COc1ccccc1N1CCN(CCCNC(=O)c2cnn(-c3ccc(C)c(C)c3)c2C2CCN(C(=O)OC(C)(C)C)CC2)CC1 | 7.0 | 3.8 | 3.4 | -0.5 | -6.0
CCOC(=O)Cn1c(=O)n(CC2CCCO2)c2nc(-c3ccc(CC)cc3)nc(C(N)=O)c21 (stereo not drawn) | 0.9 | 5.8 | -12.5 | -0.2 | -2.7
CCOC(=O)c1ccc(N2C(=O)c3[nH]nc(-c4ccc(C)cc4)c3C2c2cccs2)cc1 (stereo not drawn) | 16.7 | 3.7 | 5.8 | 2.6 | 4.8
COc1ccc(NC(=O)Cn2c(=O)n(-c3ccccc3)c(=O)c3c4c(sc32)CCCC4)cc1 | 1.9 | 1.9 | -5.9 | 0.9 | 1.4
Cc1ccc(C)c(-c2nnc(NC(=O)c3ccc4c(c3)OCCO4)o2)c1 | -3.6 | 8.4 | -37.3* | -0.2 | -1.9
C#CCOc1ccc(-c2nnc(Nc3cccc(C)c3)c3ccccc23)cc1 | -11.3 | -0.7 | -44.8* | -0.1 | -0.9
O=[N+]([O-])c1cn(-c2nc(-c3ccco3)cc(C(F)(F)F)n2)cn1 | -2.9 | 62.3* | . | 0.7 | -1.4
COc1cccc(Cn2c(CNS(=O)(=O)c3ccc(F)c(Cl)c3)nc3cccnc32)c1 | -4.6 | 0.9 | 4.3 | -0.1 | -0.2
COc1ccc(CCNC(=O)c2c(C)noc2C)cc1 | -4.1 | 2.8 | -42.9* | 1.1 | -2.6
COCCN(C(=O)C1=COCCO1)c1c(N)n(Cc2ccccc2)c(=O)[nH]c1=O | -1.4 | 1.5 | -4.8 | 0.4 | -5.3
COc1ccc(OCC(O)CNC(=O)Nc2ccc(C(C)(C)C)cc2)cc1 (stereo not drawn) | -2.1 | 0.8 | 1.9 | -1.2 | -10.8
